Inconclusive results are not listed. Where a call stands in place of a potency, no number is given. The source holds several records for some structures; these can differ, active in one and inactive in another. Activity calls are given as the source filed them. Unless noted, the call rests on the fitted dose curve; in most records, active means well fitted curve in the direction sought with a large enough effect in the repeat runs; inconclusive means weak or mixed curves; inactive means no such curve, though single readings can be large; an effect the other way counts as inactive or inconclusive.
Experiments:
[1] = qHTS assay to identify small molecule antagonists of the peroxisome proliferator-activated receptor delta (PPARd) signaling pathway - cell viability counter screen (AID 743213); further: nearly all actives have a fitted effect of over 50% in size
In short: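 CellTiter-Glo was added to PPARd-bla HEK293H wells following 17 h compound treatment in the presence of 300 nM L165041. Luminescence was recorded after 30 min at room temperature.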

[2] = qHTS assay to identify small molecule agonists of the farnesoid-X-receptor (FXR) signaling pathway - cell viability counter screen (AID 743218); further: nearly all actives have a fitted effect of over 45% in size
In short: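 Viability of FXR-bla HEK 293T cells is measured by ATP-based CellTiter-Glo luminescence following 16 h compound treatment at 37 C and a prior 2 h room-temperature beta-lactamase substrate step.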

[3] = qHTS assay to identify small molecule antagonists of the farnesoid-X-receptor (FXR) signaling pathway - cell viability counter screen (AID 743221; active means well fitted cell-killing curve with a large enough effect in the repeat runs, not every such curve was filed as active; further: nearly all actives have a fitted effect of over 50% in size)
In short: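 Cytotoxicity is taken from ATP luminescence (CellTiter-Glo, 30 min, room temperature) in FXR-bla HEK 293T cells previously incubated 16 h at 37 C with compound and chenodeoxycholic acid at 50 uM final.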

[4] = biological target: Vitamin D3 receptor (Homo sapiens) (UniProt P11473); assay: qHTS assay to identify small molecule agonists of the vitamin D receptor (VDR) signaling pathway (AID 743222; calls by dose curve)
Vitamin D3 receptor (Homo sapiens), sequence (P11473 whole entry, looked up): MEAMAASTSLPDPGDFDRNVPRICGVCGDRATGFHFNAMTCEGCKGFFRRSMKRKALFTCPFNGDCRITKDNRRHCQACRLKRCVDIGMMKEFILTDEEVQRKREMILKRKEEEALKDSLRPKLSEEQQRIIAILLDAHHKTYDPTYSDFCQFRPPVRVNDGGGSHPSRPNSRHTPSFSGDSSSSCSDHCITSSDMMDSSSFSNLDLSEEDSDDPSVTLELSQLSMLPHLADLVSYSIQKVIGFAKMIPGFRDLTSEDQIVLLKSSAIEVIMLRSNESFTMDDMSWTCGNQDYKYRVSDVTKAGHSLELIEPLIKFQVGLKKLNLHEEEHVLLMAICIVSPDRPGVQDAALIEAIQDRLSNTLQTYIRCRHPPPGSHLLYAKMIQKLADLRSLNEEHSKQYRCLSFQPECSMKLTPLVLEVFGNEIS
In short: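 Fluorescence from cleaved LiveBLAzer B/G FRET substrate served as readout. VDR-bla cells had been treated 16 h at 37C with test compounds in DMSO, following a 4 h settling period, and substrate was loaded for 2 h at RT.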

[5] = biological target: Vitamin D3 receptor (Homo sapiens) (UniProt P11473); assay: qHTS assay to identify small molecule antagonists of the vitamin D receptor (VDR) signaling pathway (AID 743223; active means well fitted inhibition curve with a large enough effect in the signal ratio in the repeat runs, not every such curve was filed as active; the % refers to the signal ratio)
In short: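 Quantitative HTS in VDR-bla reporter cells stimulated with 1alpha,25-dihydroxyvitamin D3, 3 nM final. Compound exposure 16 h, 37C, 5% CO2. Read-out: beta-lactamase FRET substrate fluorescence, 2 h RT.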

[6] = qHTS assay to identify small molecule agonists of the vitamin D receptor (VDR) signaling pathway - cell viability counter screen (AID 743224); further: nearly all actives have a fitted effect of over 50% in size; further: potency means the concentration at half of the fitted maximal effect
In short: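 Compounds were pin-transferred onto VDR-bla cells plated 4 h earlier; following 16 h incubation at 37C, cell viability was quantified by CellTiter-Glo luminescence after 30 min at room temperature.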

[7] = qHTS assay to identify small molecule antagonists of the vitamin D receptor (VDR) signaling pathway - cell viability counter screen (AID 743225); further: nearly all actives have a fitted effect of over 50% in size
In short: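 Same-well multiplex: following 16 h treatment of HEK 293T cells carrying a UAS-driven beta-lactamase reporter with compound and agonist (3 nM final), and a 2 h FRET substrate step, CellTiter-Glo was added and luminescence read after 30 min.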

[8] = biological target: Bile acid receptor (Homo sapiens) (UniProt Q96RI1); assay: qHTS assay to identify small molecule antagonists of the farnesoid-X-receptor (FXR) signaling pathway (AID 743217; active means well fitted inhibition curve with a large enough effect in the signal ratio in the repeat runs, not every such curve was filed as active; the % refers to the signal ratio)
Bile acid receptor (Homo sapiens), sequence (Q96RI1 whole entry, looked up): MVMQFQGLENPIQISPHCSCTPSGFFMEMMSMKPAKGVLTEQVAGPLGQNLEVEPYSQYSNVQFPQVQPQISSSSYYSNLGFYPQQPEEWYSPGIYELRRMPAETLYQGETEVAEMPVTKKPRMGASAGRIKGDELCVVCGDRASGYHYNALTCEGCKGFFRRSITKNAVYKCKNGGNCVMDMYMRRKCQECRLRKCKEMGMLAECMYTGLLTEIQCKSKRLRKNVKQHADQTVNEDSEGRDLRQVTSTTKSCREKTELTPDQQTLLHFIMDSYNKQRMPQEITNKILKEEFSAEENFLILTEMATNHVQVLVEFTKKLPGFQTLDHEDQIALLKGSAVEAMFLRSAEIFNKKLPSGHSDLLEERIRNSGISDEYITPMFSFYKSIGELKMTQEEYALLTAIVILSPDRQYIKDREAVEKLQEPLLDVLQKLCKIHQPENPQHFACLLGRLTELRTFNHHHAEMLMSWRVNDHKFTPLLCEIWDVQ
In short: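 Screen of the Tox21 10K library in quantitative HTS format using FXR-UAS-bla HEK 293T reporter cells. Agonist chenodeoxycholic acid, 50 uM final, added with compounds; 16 h incubation at 37 °C; beta-lactamase FRET fluorescence measured.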

[9] = biological target: Bile acid receptor (Homo sapiens) (UniProt Q96RI1); assay: qHTS assay to identify small molecule agonists of the farnesoid-X-receptor (FXR) signaling pathway (AID 743220; active means well fitted activation curve with a large enough effect in the signal ratio in the repeat runs, not every such curve was filed as active; the % refers to the signal ratio)
In short: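 FXR-UAS-bla HEK 293T cells carrying a UAS-driven beta-lactamase reporter were plated for 5 h at 37C/5% CO2, then exposed to DMSO-dissolved Tox21 10K compounds for 16 h at 37C. A LiveBLAzer B/G FRET substrate was loaded for 2 h at room temperature before fluorescence reading.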

[10] = biological target: Peroxisome proliferator-activated receptor delta (Homo sapiens) (UniProt Q03181); assay: qHTS assay to identify small molecule antagonists of the peroxisome proliferator-activated receptor delta (PPARd) signaling pathway (AID 743215; active means well fitted inhibition curve with a large enough effect in the signal ratio in the repeat runs, not every such curve was filed as active; the % refers to the signal ratio;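 further: cells stimulated with agonist L165041 at 300 nM final during compound exposure; series mostly up to about 62 µM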)
Peroxisome proliferator-activated receptor delta (Homo sapiens), sequence (Q03181 whole entry, looked up): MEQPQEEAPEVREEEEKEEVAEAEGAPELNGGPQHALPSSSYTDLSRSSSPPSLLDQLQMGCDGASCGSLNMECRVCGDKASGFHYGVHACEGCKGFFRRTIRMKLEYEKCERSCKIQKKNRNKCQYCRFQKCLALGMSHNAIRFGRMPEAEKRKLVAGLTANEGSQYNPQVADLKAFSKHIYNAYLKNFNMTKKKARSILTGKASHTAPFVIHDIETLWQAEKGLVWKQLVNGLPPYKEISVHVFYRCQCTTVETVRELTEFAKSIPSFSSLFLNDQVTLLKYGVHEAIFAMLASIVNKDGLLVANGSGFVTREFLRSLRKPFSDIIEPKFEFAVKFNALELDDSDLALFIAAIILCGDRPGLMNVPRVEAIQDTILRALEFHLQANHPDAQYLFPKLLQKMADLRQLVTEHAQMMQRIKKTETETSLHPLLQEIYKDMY
In short: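 Plated HEK293H PPARd-bla cells rested 5 h at 37 C and 5% CO2. Compound, then agonist L165041 at 300 nM final, was added; 17 h at 37 C followed. Substrate loading, 2 h room temperature, fluorescence measured.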

| SMILES | Potency [1] | Potency [2] | outcome [3] | outcome [4] | Potency [5] | Potency [6] | outcome [7] | Potency [8] | outcome [9] | outcome [10] |
| --- | --- | --- | --- | --- | --- | --- | --- | --- | --- | --- |
| C=C(C)OC(C)=O | inactive | inactive | inactive | inactive | inactive | inactive | inactive | – | – | – |
| COC1=CC(=O)C[C@@H](C)[C@]12Oc1c(Cl)c(OC)cc(OC)c1C2=O | inactive | inactive | inactive | inactive | – | inactive | inactive | inactive | inactive | – |
| CC(=O)Oc1ccccc1C(=O)O | inactive | inactive | inactive | inactive | inactive | inactive | inactive | – | – | – |
| C1CNCCN1 | inactive | inactive | inactive | inactive | inactive | inactive | inactive | – | – | – |
| CO[C@H]1C=CO[C@@]2(C)Oc3c(C)c(O)c4c(O)c(c(/C=N/N5CCN(C)CC5)c(O)c4c3C2=O)NC(=O)/C(C)=C\C=C[C@H](C)[C@H](O)[C@@H](C)[C@@H](O)[C@@H](C)[C@H](OC(C)=O)[C@@H]1C | inactive | inactive | inactive | inactive | inactive | inactive | inactive | – | – | – |
| CN(C)Cc1cc(CN(C)C)c(O)c(CN(C)C)c1 | inactive | inactive | inactive | – | – | inactive | inactive | inactive | inactive | – |
| COc1cc2c(c(OC)c1OC)-c1ccc(OC)c(=O)cc1[C@@H](NC(C)=O)CC2 | inactive | inactive | inactive | inactive | – | inactive | inactive | – | inactive | – |
| OC[C@@H](O)[C@@H](O)[C@H](O)[C@H](O)CO | inactive | inactive | inactive | inactive | inactive | inactive | inactive | – | – | – |
| NC(=O)N/N=C/c1ccc([N+](=O)[O-])o1 | inactive | inactive | inactive | inactive | inactive | inactive | inactive | – | – | – |
| O=C1OC(c2ccc(O)cc2)(c2ccc(O)cc2)c2ccccc21 | inactive | inactive | inactive | inactive | inactive | 48.7 µM (active) and inactive | inactive | – | – | – |
| CC1(C)O[C@@H]2[C@@H](CO[C@@]3(COS(N)(=O)=O)OC(C)(C)O[C@@H]23)O1 | inactive | inactive | inactive | inactive | inactive | inactive | inactive | – | – | – |
| CC(C)(C)CC(C)(C)c1ccc(O)c(-n2nc3ccccc3n2)c1 | inactive | – | inactive | inactive | inactive | inactive | inactive | – | inactive | inactive |
| CCCCOC(=O)CCCCCCCCC(=O)OCCCC | inactive | inactive | inactive | inactive | inactive | inactive | inactive | – | – | – |
| CCN1CCCC1=O | inactive | inactive | inactive | inactive | inactive | inactive | inactive | inactive | inactive | – |
| C/C=C/c1ccc(O)c(OC)c1 | inactive | inactive | inactive | – | – | inactive | inactive | – | – | – |
| CCN(CC)CCOC(=O)c1ccc(N)cc1 | inactive | inactive | inactive | inactive | inactive | inactive | inactive | – | – | – |
